# Test results taken from PubChem BioAssay.
# Assay: binders of probe aHhip on microarray, primary screen, stem cell growth factor project, biochemical, small-molecule microarray, fluorescence 635/667 (AID 1087);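 note: score merges spot fluorescence at 667nm with spot signal to noise ratio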
# Settings: higher = more signal
row,Compound,composite z-score
1,CC(C)C[C@@H]1NC(=O)[C@@]23C(=O)N[C@@H](Cc4ccccc4)C2[C@H](C)[C@@]2(C)O[C@H]2C3/C=C/C/C=C\CNC(=O)[C@@H](CC(C)C)NC1=O (stereo partly drawn),-0.206
2,C=CCC(OC(C)=O)[C@@H]1[C@@H](N(Cc2ccc(-c3cccc(C(F)(F)F)c3)o2)C(=O)c2cccc3ccccc23)c2cc(OCCCO)ccc2N1C(=O)c1ccc2ccccc2c1 (stereo partly drawn),-0.15
3,O=C1OCCC/C=C\[C@H]2OC34C=CCN(Cc5ccccc5)C(=O)[C@H]3N(CCCCCO)C(=O)[C@@H]4C12 (stereo partly drawn),-0.116
4,CCCC=C(CCC)[C@@H](NC(=O)c1ccccc1)c1ccc(C(=O)OC)cc1,1.09
5,COC(=O)[C@@]1(Cc2ccc(F)cc2)[C@H]2c3cc(C(=O)N4CCCC4)n(CCO)c3C[C@H]2CN1C(=O)c1ccccc1,0.628
6,COCCCNC(=O)[C@@]1(Sc2ccc(C)cc2)CC(=O)N(C2CCCCC2)[C@@H]1c1ccc(CO)cc1I,0.176
7,COc1ccc([Si](C)(C)[C@H]2[C@H](CCO)O[C@@]3(C(=O)N(Cc4ccc(N5CCOC5=O)cc4)c4ccccc43)[C@@H]2C)cc1,-0.0994
8,C=CCNC(=O)[C@@H]1[C@H]2C(=O)O[C@H](c3ccccc3)[C@H](c3ccccc3)N2[C@H](c2ccccc2OCCO)[C@@]12C(=O)N(C(=O)OCCOC)c1ccc(C#CCCO)cc12,0.277
9,COCCOC(=O)N1C(=O)[C@@]2(c3ccccc31)[C@H](C(=O)N1CCCCCCC1)[C@H]1C(=O)O[C@H](c3ccccc3)[C@H](c3ccccc3)N1[C@@H]2c1ccc(O)cc1,3.37
10,CCCCC(=C=CC[C@@H](O)c1cccc(OCCO)c1)CCO,-0.128
11,O=C(NCC(F)(F)F)[C@@H]1c2ccccc2C(=O)N(CC23CC4CC(CC(C4)C2)C3)[C@H]1c1ccc(CO)cc1,-0.0776
12,C=CCC(OC(C)=O)[C@@H]1[C@@H](N(Cc2cccc3ccccc23)C(=O)c2ccc(C)cc2)c2cc(OCCCO)ccc2N1C(=O)c1ccc2ccccc2n1 (stereo partly drawn),0.386
13,CC#CCO[Si](C#CCCCCCC)(C(C)C)C(C)C,-0.341
14,CC(C)(C)OC(=O)CC[C@]1(C(N)=O)N=C(c2ccc(OCCCO)cc2)O[C@H]1c1ccccc1CN=[N+]=[N-],0.0722
15,COc1ccc(CCNC(=O)[C@@]2(C)c3ccccc3C(=O)N(Cc3cc(C(F)(F)F)cc(C(F)(F)F)c3)[C@H]2c2ccc(CO)cc2)cc1,1.69
16,CN(C)CCCC[C@@H]1NC(=O)[C@@H]2C[C@H](C(=O)NCCCCCCNC(=O)CS)[C@H](c3cccc(OCCO)c3)N2C1=O,0.0373
17,COCCCNC(=O)[C@@H]1c2ccccc2C(=O)N(C2CCCCC2)[C@H]1c1ccc(CO)cc1,-0.236
18,COC(=O)C1=CC(CCCO)=CC(C2CC2)N(Cc2cccc(OC(F)(F)F)c2)C=C1C(=O)OC (stereo not drawn),-0.0645
19,C=C(C(=O)CC[C@@H](OC(C)=O)c1cccc(OCCO)c1)C(C)C,-0.0672
20,COc1ccc([Si](C)(C)[C@@H]2[C@@H](CC(=O)N(CCO)Cc3ccccc3)O[C@]3(C(=O)N(Cc4ccc(N5CCC5=O)cc4)c4ccccc43)[C@H]2C)cc1,-0.0267
21,CC(C)CNC(=O)[C@@H]1c2ccccc2C(=O)N(CC23CC4CC(CC(C4)C2)C3)[C@H]1c1ccc(CO)cc1,-0.115
22,COc1cc2c(cc1O)C(c1ccc(CN3CCCC3)cc1)N(Cc1ccc([N+](=O)[O-])o1)CC2 (stereo not drawn),-0.354
23,COC(=O)[C@]1(CO)N=C(c2ccc(OCCCO)cc2)O[C@@H]1c1ccccc1CN=[N+]=[N-],-0.286
24,COCCOC(=O)N1C(=O)[C@@]2(c3ccccc31)[C@H](c1ccc(OCCO)cc1)N1[C@H](c3ccccc3)[C@H](c3ccccc3)OC(=O)[C@H]1[C@@H]2C(=O)N1CCN(c2ncccn2)CC1,0.107
25,COCCOC(=O)N1C(=O)[C@@]2(c3cc(C#Cc4ccc(OC)cc4)ccc31)[C@H](c1ccc(OCCO)cc1)N1[C@H](c3ccccc3)[C@H](c3ccccc3)OC(=O)[C@H]1[C@@H]2C(=O)N1CCCCCCC1,2.59
26,Cc1ccccc1C(O)C1C=CC2C(=O)N(c3ccccc3)C(=O)C2N1Nc1ccccc1F (stereo not drawn),-0.0994
27,CO[C@H]1O[C@H](CO)[C@@H](OC(=O)Nc2ccc(C(F)(F)F)cc2)[C@H](OC(=O)Nc2ccccc2-c2ccccc2)[C@@H]1OC(=O)Nc1ccccc1-c1ccccc1,-0.146
28,C=C(COC)C(=O)CC[C@@H](OC(C)=O)c1ccc(OCCO)cc1,0.347
